Experiment [1] in a line: qHTS of pediatric cancer cell lines to identify multiple opportunities for drug repurposing: Primary screen for control Hh wild type fibroblast cells (AID 1347106). Also: nearly all actives have a fitted effect of over 55% in size. An outline of the steps:
(§1)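 Viability after 48 h compound treatment at 37C, 500-1,000 cells/well, read as ATP luminescence with CellTiter-Glo. Primary screens used 11-point (MIPE, 0.78 nM-46 µM) or 8-point (NPC, 0.59 nM-46 µM) final concentrations; follow-up screens used 11-point dilutions.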
In general terms: In qHTS, concentration-response curves come from the screen itself.

Experiment [2] can be described thus: qHTS of pediatric cancer cell lines to identify multiple opportunities for drug repurposing: Primary screen for Rh41 cells (AID 1347108). Also: nearly all actives have a fitted effect of over 70% in size. An outline of the steps: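 500-1,000 cells/well; 5 h pre-incubation 37 °C/5% CO2; compound pinned; 48 h; CellTiter-Glo, 15 min RT; luminescence. MIPE 11-pt from 0.78 nM, NPC 8-pt from 0.59 nM final. Bortezomib 2.3 µM final as positive control.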

The nature of experiment [3]: qHTS of pediatric cancer cell lines to identify multiple opportunities for drug repurposing: Confirmatory screen for NB1643 cells (AID 1347109). Also: nearly all actives have a fitted effect of over 45% in size. An outline of the steps:
as §1

A short description of experiment [4]: qHTS of pediatric cancer cell lines to identify multiple opportunities for drug repurposing: Confirmatory screen for A673 cells (AID 1347110). Also: nearly all actives have a fitted effect of over 65% in size. In short, it runs like this: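 Forty-eight-hour viability assay. Follow-up compounds ran at 11-point dilutions; positive control bortezomib at 2.3 uM final, neutral control DMSO.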
A short description of experiment [5]: qHTS of pediatric cancer cell lines to identify multiple opportunities for drug repurposing: Confirmatory screen for SK-N-MC cells (AID 1347111).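 Also: cells exposed to compound for 48 h before the readout; nearly all actives have a fitted effect of over 70% in size.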 In short, it runs like this: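 SK-N-MC cells at 500-1,000 cells/well in growth media were pre-incubated 5 h, then exposed to compounds at 11-point dilutions for 48 h at 37 degrees C, 5% CO2. Viability was read as CellTiter-Glo luminescence.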

The nature of experiment [6]: qHTS of pediatric cancer cell lines to identify multiple opportunities for drug repurposing: Confirmatory screen for BT-12 cells (AID 1347112). Also: nearly all actives have a fitted effect of over 55% in size. In short, it runs like this: as §1
The nature of experiment [7]: qHTS of pediatric cancer cell lines to identify multiple opportunities for drug repurposing: Confirmatory screen for DAOY cells (AID 1347114). Also: nearly all actives have a fitted effect of over 65% in size. An outline of the steps: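 Viability measured as metabolically active cells via CellTiter-Glo luminescence following 48 hours of compound exposure, 11-point dilutions in confirmatory testing. 500-1,000 cells/well plated 5 hours before dosing; controls were DMSO and 2.3 µM bortezomib.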

A short description of experiment [8]: qHTS of pediatric cancer cell lines to identify multiple opportunities for drug repurposing: Confirmatory screen for BT-37 cells (AID 1347117). Also: nearly all actives have a fitted effect of over 55% in size. An outline of the steps: as §1
Experiment [9] can be described thus: qHTS of pediatric cancer cell lines to identify multiple opportunities for drug repurposing: Confirmatory screen for TC32 cells (AID 1347118). Also: nearly all actives have a fitted effect of over 65% in size. In short, it runs like this:
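qHTS, TC32, 48 h drug treatment, CellTiter-Glo luminescence as a proxy for metabolically active cells; primary top concentration 46 µM (MIPE 11-pt, NPC 8-pt); confirmatory 11-pt.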

Experiment [10] in a line: qHTS of pediatric cancer cell lines to identify multiple opportunities for drug repurposing: Confirmatory screen for MG 63 (6-TG R) cells (AID 1347119). Also: nearly all actives have a fitted effect of over 55% in size. An outline of the steps: as §1
The nature of experiment [11]: qHTS of pediatric cancer cell lines to identify multiple opportunities for drug repurposing: Confirmatory screen for control Hh wild type fibroblast cells (AID 1347121). Also: nearly all actives have a fitted effect of over 70% in size. An outline of the steps:
as §1

A short description of experiment [12]: qHTS of pediatric cancer cell lines to identify multiple opportunities for drug repurposing: Confirmatory screen for U-2 OS cells (AID 1347122). Also: nearly all actives have a fitted effect of over 65% in size. An outline of the steps: as §1
A short description of experiment [13]: qHTS of pediatric cancer cell lines to identify multiple opportunities for drug repurposing: Confirmatory screen for Rh41 cells (AID 1347123).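 Also: 48 h compound exposure; nearly all actives have a fitted effect of over 60% in size.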 In short, it runs like this: as §1
Experiment [14] in a line: qHTS of pediatric cancer cell lines to identify multiple opportunities for drug repurposing: Confirmatory screen for Rh18 cells (AID 1347125). Also: nearly all actives have a fitted effect of over 55% in size. In short, it runs like this:
as §1

Experiment [15] is described as follows: qHTS of pediatric cancer cell lines to identify multiple opportunities for drug repurposing: Confirmatory screen for Rh30 cells (AID 1347126). Also: nearly all actives have a fitted effect of over 55% in size. In short, it runs like this:
as §1

The nature of experiment [16]: qHTS of pediatric cancer cell lines to identify multiple opportunities for drug repurposing: Confirmatory screen for Saos-2 cells (AID 1347127). Also: nearly all actives have a fitted effect of over 60% in size. An outline of the steps:
as §1

Experiment [17] can be described thus: qHTS of pediatric cancer cell lines to identify multiple opportunities for drug repurposing: Confirmatory screen for NB-EBc1 cells (AID 1347115). Also: nearly all actives have a fitted effect of over 45% in size. An outline of the steps:
as §1

Experiment [18] can be described thus: qHTS of pediatric cancer cell lines to identify multiple opportunities for drug repurposing: Confirmatory screen for RD cells (AID 1347124). An outline of the steps:
as §1

Experiment [19] in a line: qHTS of pediatric cancer cell lines to identify multiple opportunities for drug repurposing: Confirmatory screen for OHS-50 cells (AID 1347128). An outline of the steps:
as §1

These results are taken from PubChem BioAssay (NCATS).

Values joined by “and” are separate entries in the source; they are usually repeats but may differ in a detail not shown here. Equal values may be shown once. Records with an inconclusive call do not appear. Active and inactive are the calls of the source. Calls follow the shape of the dose curve; as a rule, active = well fitted curve in the direction sought with a large enough effect; inconclusive = small, poorly fitted or top-dose-only effect, or another doubt; inactive = no such curve, though single readings can be large; an effect the other way counts as inactive or inconclusive.
Potency is read from the fitted curve at half-maximal effect.

As to `Nc1nc(Cl)nc2c1ncn2[C@H]1C[C@H](O)[C@@H](CO)O1`, the Potency result in experiment [1], in [2], in experiment [6], in experiment [7], in [11] and in experiment [12] was “inactive” each time. Besides, the Potency result in experiment [13], in experiment [14], in experiment [15] and in experiment [16] was “inactive” in each case. The Potency is 2080 nM (active) in [3]; 3690 nM (active) in experiment [4]; 6570 nM (active) in experiment [5]; 208 nM (active) in [8]; 737 nM (active) in experiment [9]; 16500 nM (active) in [10].

For the compound `Clc1ccc(C(Cn2ccnc2)OCc2c(Cl)cccc2Cl)c(Cl)c1` (stereo unspecified), the Potency result in [1] and in [2] was “inactive” in each case.

For the compound `CCOC(=O)c1c(C)n(C)c2ccc(O)cc12`, the Potency result in experiment [1] and in experiment [2] was “inactive” each time.

As for `O=C(CCc1ccc(O)cc1)c1c(O)cc(O)cc1O`, the Potency result in [1], in experiment [2], in experiment [3], in [4], in experiment [5] and in [6] was “inactive” throughout. Besides, the Potency entry in [17], in [8], in experiment [9], in experiment [10], in experiment [11] and in experiment [12] was “inactive” throughout. Besides, the Potency result in [13], in [18], in experiment [14], in [15], in [16] and in experiment [19] was “inactive” throughout.

Turning to `CCN(CC)C(=S)SSC(=S)N(CC)CC`, the Potency was 166 nM (active) and 111 nM (active) and 1.19 µM (active) in [1]; 13.2 nM (active) and 70 nM (active) in experiment [2]; 8270 nM (active) in experiment [3]; 522 nM (active) in experiment [4]; 9270 nM (active) in experiment [7]; 414 nM (active) in [8]. The Potency is 293 nM (active) in experiment [9]; 11700 nM (active) in experiment [12]; 261 nM (active) in experiment [13]; 4650 nM (active) in experiment [18]; 16500 nM (active) in experiment [16]. The Potency result in experiment [10], in [11] and in [15] was “inactive” throughout.

As to `CCc1nc(N)nc(N)c1-c1ccc(Cl)cc1`, the Potency result in experiment [1], in [2] and in experiment [10] was “inactive” throughout. For the same compound, the Potency in experiment [4] is 329 nM (active); in experiment [5], 1310 nM (active); in [8], 5220 nM (active); in experiment [9], 2930 nM (active); in experiment [13], 10400 nM (active); in experiment [18], 9270 nM (active).

As for `CN(C)c1ccc2nc3ccc(=[N+](C)C)cc-3sc2c1`, the Potency was 11.9 µM (active) in experiment [1]; 5.9 µM (active) and 6.68 µM (active) in experiment [2]; 3290 nM (active) in [3]; 8270 nM (active) in experiment [4]; 1170 nM (active) in experiment [5]; 1040 nM (active) in experiment [6]. The Potency in [7] is 4650 nM (active); in experiment [17] it was 6570 nM (active); in experiment [8] it was 928 nM (active); in [9], 2610 nM (active); in experiment [10], 928 nM (active); in [11], 18500 nM (active). For the same compound, the Potency in experiment [12] was 2930 nM (active); in experiment [13], 2610 nM (active); in [18] it was 14700 nM (active); in experiment [14], 6570 nM (active); in [15], 1170 nM (active); in [16], 1170 nM (active). In experiment [19], the Potency was 8270 nM (active).

As for `Cc1ccc(C)c(OCCCC(C)(C)C(=O)O)c1`, the Potency result in experiment [1] and in [2] was “inactive” each time.

With `CCOC(=O)C1=C(O)C(=O)N(Cc2ccccc2)C1`, the Potency result in experiment [1] and in experiment [2] was “inactive” each time.

Turning to `C=C(c1ccc(C(=O)O)cc1)c1cc2c(cc1C)C(C)(C)CCC2(C)C`, the Potency result in experiment [1], in [2], in [3], in experiment [4], in experiment [6] and in experiment [7] was “inactive” in each case. The Potency entry in experiment [17], in [8], in experiment [10], in [11], in [13] and in [18] was “inactive” each time. Moreover, the Potency result in [14] and in experiment [19] was “inactive” in each case.

Take `O=C1c2c(O)cc(O)cc2OC(c2ccc(O)c(O)c2)C1O` (stereo unspecified): the Potency entry in [1], in [2], in experiment [3], in experiment [4], in experiment [5] and in experiment [6] was “inactive” throughout. In addition, the Potency entry in experiment [7], in experiment [17], in [8], in experiment [9], in experiment [10] and in [11] was “inactive” each time. Further, the Potency result in [12], in [13], in [18], in experiment [14], in [15] and in experiment [16] was “inactive” in each case. Besides, the Potency result in experiment [19] is “inactive”.

On to `Oc1ccc(-c2nc(-c3ccc(F)cc3)c(-c3ccncc3)[nH]2)cc1`, for which the Potency result in experiment [1], in experiment [7], in experiment [11], in experiment [12] and in experiment [18] was “inactive” in each case. For the same compound, the Potency in experiment [2] was 16.6 µM (active); in [3], 928 nM (active); in experiment [4], 1170 nM (active); in experiment [5], 1170 nM (active); in [6], 11700 nM (active); in experiment [17], 5220 nM (active). Besides, the Potency in experiment [8] was 737 nM (active); in [9], 737 nM (active); in [10] it was 14700 nM (active); in [13], 1470 nM (active); in [14] it was 23300 nM (active); in [15] it was 14700 nM (active). The Potency in [19] is 3690 nM (active).

As for `CC(=O)O[C@H]1C(=O)[C@@]2(C)C([C@H](OC(=O)c3ccccc3)[C@]3(O)C[C@H](OC(=O)[C@H](O)[C@@H](NC(=O)c4ccccc4)c4ccccc4)C(C)=C1C3(C)C)[C@]1(OC(C)=O)CO[C@@H]1C[C@@H]2O` (stereo partly specified), the Potency entry in [1] and in [15] was “inactive” each time. The Potency in experiment [2] is 0.0042 µM (active); in experiment [4] it was 14.7 nM (active); in [5], 11.7 nM (active); in [9], 10.4 nM (active); in [10] it was 13.1 nM (active); in experiment [13], 10.4 nM (active). Besides, the figures for the Potency in [16] and in experiment [19] were 23.3 nM (active) and 20.8 nM (active), respectively.

Consider `O=Nc1c(-c2c(O)[nH]c3cc(Br)ccc23)[nH]c2ccccc12`, for which, in experiment [1], the Potency result is “inactive”. Moreover, the Potency in [2] was 14.8 µM (active).

Consider `CCCCCCCCOc1ccccc1C(=O)Nc1ccc(C(=O)OCC[N+](C)(CC)CC)cc1`, for which the Potency entry in experiment [1] and in experiment [2] was “inactive” throughout.

Take `CN(c1nccc(=O)[nH]1)C1CCN(c2nc3ccccc3n2Cc2ccc(F)cc2)CC1`: the Potency result in [1] and in experiment [2] was “inactive” in each case.
